Sampled rows, rich in hits. Any-hit rate of the full collection: about 10%.
MCF10A rerep – A quantitative high throughput screen for small molecules that induce DNA re-replication in MCF 10a normal breast cells. MCF 10A DNA re-replication, Hoechst nuclear intensity, 48 h. Potency, µM (top dose mostly 46.1 µM), for inactives: at the highest dose activity, positive = re-replication, usual class: activators. 2.9% of 350,000 active; further: % of control where 0% means no effect; nearly all actives have a fitted effect of over 50% in size
SW480 rerep – A quantitative high throughput screen for small molecules that induce DNA re-replication in SW480 colon adenocarcinoma cells. SW480 DNA re-replication, Hoechst DNA content imaging, 48 h. Potency, µM (titrated, usually from 46.1 µM), for the others: at the highest dose re-replication activation, usual class: activators. 1.8% of 340,000 active. AID 624297, 2012; further: % of control where 0% means no effect; nearly all actives have a fitted effect of over 55% in size
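250 cells/well; 23 nL cpd via pin tool; 48 hr, 37 C, 5% CO2; Hoechst 40 min; imager read of total nuclear intensity, ex 405/em 500-530 nm.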
KB-3-1 tox – qHTS assay for MDR1-selective chemotherapeutics: Primary screen using the parental adenocarcinoma cell KB-3-1; 1.4% of 400,000 active; AID 1347075, 2019; KB-3-1 viability, CellTiter-Glo ATP luminescence, 72 h; Potency, µM (series often up to 46.1 µM), most hits filed as cytotoxic; further: on the % scale 0 is the no-effect control and ±100 the full control effect; nearly all actives have a fitted effect of over 60% in size
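Cells are dispensed, compounds pinned in, plates held at 37 °C for 72 h, then CellTiter-Glo is added and luminescence read after 10 minutes. Cell line: parental KB-3-1 in phenol-red-free DMEM, 10% FBS.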
RORgamma inh – qHTS for inhibitors of ROR gamma transcriptional activity | Nuclear receptor ROR-gamma (Mus musculus), P51450 | Drosophila S2 Gal4-RORgamma UAS-luciferase reporter, 20 h | Potency, µM (top dose mostly 53.6 µM), inactives show top-dose activity change, negative = inhibition, actives largely listed as inhibitors | 5.4% of 310,000 active | AID 2551, 2010; further: on the % scale 0 is the no-effect control and ±100 the full control effect; nearly all actives have a fitted effect of over 60% in size
Target sequence (P51450 whole entry, looked up, the tested form may be a part): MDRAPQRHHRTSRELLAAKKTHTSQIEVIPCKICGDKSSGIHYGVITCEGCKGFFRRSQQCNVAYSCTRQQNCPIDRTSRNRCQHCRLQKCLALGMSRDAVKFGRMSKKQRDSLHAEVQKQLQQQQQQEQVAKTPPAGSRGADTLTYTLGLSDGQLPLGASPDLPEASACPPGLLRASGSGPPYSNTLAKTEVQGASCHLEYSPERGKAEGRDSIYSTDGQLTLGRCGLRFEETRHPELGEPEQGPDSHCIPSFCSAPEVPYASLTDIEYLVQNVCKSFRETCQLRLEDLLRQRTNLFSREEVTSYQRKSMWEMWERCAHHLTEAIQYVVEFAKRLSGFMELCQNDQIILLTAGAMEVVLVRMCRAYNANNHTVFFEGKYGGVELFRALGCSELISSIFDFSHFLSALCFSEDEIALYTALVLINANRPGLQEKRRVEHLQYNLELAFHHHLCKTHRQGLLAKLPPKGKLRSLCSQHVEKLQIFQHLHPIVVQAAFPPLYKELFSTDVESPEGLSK
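Stable Schneider cell line, Gal4 DNA-binding domain fused to ROR gamma, UAS-luciferase. Cmpd 1 hr RT → CuSO4 700 uM final → 20 hr RT → luciferase reagent 10 min → luminescence.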
Gal4-VP16 FLuc – VP16 counterscreen qHTS for inhibitors of ROR gamma transcriptional activity. Drosophila S2 Gal4-VP16 UAS-luciferase, luminescence, 20 h. Potency, µM (series often up to 53.6 µM), for the others: top-dose activity, negative = inhibition, most hits filed as inhibitors. 3.5% of 310,000 active. AID 2546, 2010;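 further: Gal4-VP16 expression switched on by copper sulfate through the metallothionein promoter; on the % scale 0 is the no-effect control and ±100 the full control effect; nearly all actives have a fitted effect of over 50% in size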
KB-V1 MDR tox – qHTS assay for MDR1-selective chemotherapeutics: Primary screen using the drug-selected MDR subline cells KB-V1; 3.4% of 400,000 active; AID 1347076, 2019; Potency, µM (doses to about 46.1 µM), usual class: cytotoxic; KB-V1 MDR cells viability, CellTiter-Glo, 72 h; further: on the % scale 0 is the no-effect control and ±100 the full control effect; nearly all actives have a fitted effect of over 60% in size
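qHTS viability screen in drug-selected KB-V1 MDR cells: 72 h compound treatment at 37 degrees C, ATP luminescence end point.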
An asterisk follows results filed as active; i = inactive; u = inconclusive; x = not tested or not shown; [ ] = another dose, or the depositor's remark. The call rests on the fitted dose curve; in most records, active means well fitted curve in the direction sought with a large enough effect; inconclusive means small, poorly fitted or top-dose-only effect, or another doubt; inactive means no such curve, though single readings can be large; an effect the other way counts as inactive or inconclusive. Potency means the concentration at half of the fitted maximal effect.

SMILES	MCF10A rerep	SW480 rerep	KB-3-1 tox	RORgamma inh	Gal4-VP16 FLuc	KB-V1 MDR tox
CC(C)Cn1nc(C(=O)NCc2ccccc2CN2CCCC2)c2ccccc2c1=O	1.5%	-0.1%	i	x	x	5.8µM*
COc1ccc(/C=N/NC(=O)CNC(=O)c2ccc3c(c2)OCCO3)cc1OC	8.2%	1.3%	i	-5.7%	3.8%	i
CCc1ccc(-c2[nH]nc3nc(-c4cc(OC)ccc4OC)cc(C(=O)O)c23)cc1	x	x	i	x	x	u
COc1cc(/C=N/NC(=O)c2c(-c3ccccc3)noc2C)ccc1O	0.0%	-3.8%	i	6.0%	9.0%	i
C#Cc1ccc(NC(=O)C2(C)CCN2C(=O)Cc2ccc(C(C)C)cc2)cc1 (centres undefined)	x	x	i	x	x	i
O=C1CCCc2cc(S(=O)(=O)N3CCCC(C(=O)NCc4ccc(Cl)cc4)C3)ccc2N1 (centres undefined)	x	x	u	x	x	i
CSc1ccc2nnc(-c3cccc(F)c3)n2n1	0.4%	-9.1%	i	-30.9%	-5.9%	13µM*
CCOC(=O)c1ccccc1NC(=O)c1c(F)c(F)c(F)c(F)c1F	20.6µM*	u	i	u	-6.9%	i
CCc1ccc(NC(=O)CN(N=Nc2nonc2C)c2nonc2C)cc1	1.1%	-1.7%	i	3.98µM*	u	i
COc1ccc(/C=N/n2c(-c3ccc(C)cc3)n[nH]c2=S)cc1OC	0.1%	1.3%	i	3.16µM*	-12.2%	u
COC(=O)Nc1nc2ccc(-c3n[nH]c(=O)c4ccccc34)cc2[nH]1	8.8%	-258.7%	14.6µM*	2.1%	-9.8%	i
O=C(O)COc1ccc(NC(=O)c2ccc3c(c2)C(=O)N(C2CCCCC2)C3=O)cc1	-0.6%	-2.9%	i	-4.8%	-2.7%	i
CCCNC(=O)OC[C@@H]1O[C@H](CCO/N=C\[C@@H](OC)[C@H](C)/C=C\CC(=O)OC)C=C[C@@H]1Oc1ccc(OC)cc1	x	x	x	0.6%[10 µM]	-2.9%[10 µM]	x
CCOC(=O)c1c2c(n(Cc3ccccc3)c1C)C(=O)C(=O)c1ccccc1-2	3.26µM*	4.11µM*	2.91µM*	x	x	3.26µM*
CN(Cc1ccccc1)C(=O)c1oc(=O)c2ccccc2c1-c1ccccc1	u	u	i	10.5%	1.8%	8.2µM*
O=C(CSc1n[nH]c(=O)n1Cc1ccccc1)Nc1ccc(F)c(F)c1F	17.9%	-8.5%	u	u	u	16.4µM*
CC(C)N1CCc2c(sc(NC(=O)c3ccc(S(=O)(=O)N4CCCCC4C)cc3)c2C(N)=O)C1 (centres undefined)	u	20.6µM*	i	u	14.1µM*	i
COc1ccc(NS(=O)(=O)c2cccc(NC(=O)C3=NN(c4ccccc4)C(=O)CC3)c2)cc1	6.9%	-3.8%	u	u	11.2µM*	i
COc1cccc(C(NC(C)=O)c2nc(-c3cccc(F)c3)cs2)c1 (centres undefined)	x	x	i	x	x	i
COc1ccc2cnn(CCOc3cc(C)ccc3C(C)C)c(=O)c2c1OC	u	u	i	u	-7.4%	6.51µM*
COC(=O)C1=C(Nc2ccc(C)cc2)C=C(C)C(C(=O)OC)C1c1ccc(OC)cc1 (centres undefined)	u	14.6µM*	i	u	5.9%	i
CC1C2=C(CC(C)(C)CC2=O)NC2=C1C(=O)CC(C)(C)C2	5.8µM*	-105.8%	i	-18.0%	4.9%	i
CC(C)(C)OC(=O)NCC(=O)Oc1cc2oc(=O)cc(-c3ccccc3)c2cc1Cl	23.1µM*	20.6µM*	i	-7.1%	5.2%	i
S=c1nc[nH]c2n[nH]nc12	x	x	i	x	x	i
OC(c1ccc(Cl)c(Cl)c1)c1ncc(-c2ccccc2Cl)[nH]1 (centres undefined)	x	x	i	x	x	i
SMILES	MCF10A rerep	SW480 rerep	KB-3-1 tox	RORgamma inh	Gal4-VP16 FLuc	KB-V1 MDR tox
Cc1nn(-c2cccc(Cl)c2)c(Cl)c1/C=N/NC(=O)c1cccnc1	u	1.2%	i	12.4%	-2.2%	i
O=C(Nc1ccc(NC(=S)NC(=O)c2cccs2)cc1)c1ccccc1	0.5%	u	i	7.94µM*	15.8µM*	u
COc1ccc(S(=O)(=O)N/N=C\c2ccc3c(c2)OCO3)c(OC)c1	16.7%	-1.6%	x	u	11.2µM*	x
Cn1cc(C(=O)N/N=C/C2=C(N3CCOCC3)C(=C/c3ccc([N+](=O)[O-])cc3)/CC2)ccc1=O	-3.4%	-5.6%	i	x	x	i
COc1ccc(C2/C=C\CN(Cc3ccccc3)C(C)C(=O)N2Cc2ccc(F)cc2)cc1 (centres undefined)	x	x	x	u	-3.0%	x
COc1ccc(NC(=O)CN(C)C(=O)CCSc2ccc(F)cc2)cc1	7.9%	-0.4%	i	x	x	u
N#Cc1c(NC(=S)NC(=O)c2ccccc2)sc2c1CCCCC2	x	x	i	x	x	i
CC(C)N1C(=O)C(Cc2nc3ccccc3c(=O)n2-c2ccccc2)c2ccccc21 (centres undefined)	4.4%	11.8%	i	25.4%	2.4%	i
CC(=O)Nc1ccc(-n2c(=O)c3ccccc3c3ccccc3c2=O)cc1	u	u	i	20.3%	0.3%	i
CCOC(=O)C1=CCN(S(=O)(=O)c2cccc(Cl)c2)C1c1ccccc1 (centres undefined)	x	x	i	x	x	18.4µM*
Cc1ccc(C(=O)Nc2ccc3ccccc3c2)cc1	-4.9%	-4.1%	i	6.31µM*	11.2µM*	i
COc1ccc(-c2cc(C(=O)N3CCN(C(c4ccccc4)c4ccccc4)CC3)no2)cc1	u	0.7%	u	9.7%	0.5%	20.6µM*
COc1ccc(NC(=O)COCc2cc(-c3ccco3)on2)cc1Cl	x	x	u	x	x	i
O=C1c2cccc3cccc(c23)C(=O)N1CCN1CCN(CC(O)COc2ccc3ccccc3c2)CC1 (centres undefined)	u	u	u	u	11.2µM*	u
CC1CCCN(CCCNC(=O)c2ccc3c(c2)N(Cc2ccc(F)cc2)C(=O)c2ccccc2S3=O)C1 (centres undefined)	1.7%	20.6µM*	i	-16.0%	-4.8%	i
Cc1ccc(C(C[N+](=O)[O-])c2c(C)[nH]n(-c3ccccc3)c2=O)cc1 (centres undefined)	u	u	i	u	u	i
COc1ccccc1N1CCN(CC(O)c2c(C)[nH]c3ccccc23)CC1 (centres undefined)	18.4µM*	u	i	16.8%	5.5%	i
CCOCCCNC(=O)c1ccc(C2SCC(=O)N2Cc2ccccc2)cc1 (centres undefined)	2.5%	-1.5%	i	-43.1%[1.91 µM]	28.2%	5.8µM*

Screening results: PubChem BioAssay, National Center for Advancing Translational Sciences (NCATS)
